# Source: PubChem BioAssay (NCATS)
# Where “and” joins values, the source holds several entries; their conditions need not be identical. Identical values can stand only once. Results filed as inconclusive are left out. Calls of active or inactive are those of the source. Unless noted, calls come from the whole dose curve; as a rule, active = well fitted curve in the direction sought with a large enough effect; inconclusive = small, poorly fitted or top-dose-only effect, or another doubt; inactive = no such curve, though single readings can be large; an effect the other way counts as inactive or inconclusive.
# Assays:
# [1] = Cellular Toxicity (caspase-3) HepG2 (AID 654);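 note: cells exposed to compound for 16 hours before reading; 0% = DMSO alone and 100% = caspase signal from 100 µM tamoxifen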
# Summary of the method: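 HepG2 cells (1500/well) were treated 16 h at 37 °C in complete medium, then caspase 3/7 activity was read by Caspase-Glo luminescence. Data were normalized to DMSO and 100 uM tamoxifen; AC50 came from Hill-equation fits of qHTS concentration-response.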
# [2] = Cellular Toxicity (caspase-3) Jurkat (AID 655);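 note: cells exposed to compound for 16 h at 37 °C before reading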
# Summary of the method: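 Jurkat cells (5000/well) in complete medium exposed 16 h at 37 C; caspase-3/7 activity read by Caspase-Glo luminescence after 20 min at room temperature. Normalized to DMSO and 100 uM tamoxifen; AC50 from Hill fits.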
# [3] = Cellular Toxicity (caspase-3) HUV-EC-C (AID 656);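 note: 0% = DMSO basal and 100% = 100 µM tamoxifen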
# Summary of the method: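 HUV-EC-C cells (1000/well) in complete medium, compound-treated 16 h at 37 °C; caspase-3/7 activity read by Caspase-Glo 3/7 luminescence. Normalized to DMSO (basal) and 100 uM tamoxifen (100%); AC50 from Hill-equation concentration-response fits.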
# [4] = Cellular Toxicity (caspase-3) SHSY5Y (AID 657)
# Summary of the method: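 SH-SY5Y human neuroblastoma cells, 1500/well, exposed to compound for 16 hours at 37 °C in complete medium. Caspase-3/7 activity read by Caspase-Glo luminescence after 1 hr at room temperature, normalized to DMSO and 10 uM staurosporine; AC50 from Hill fit.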
# [5] = Cellular Toxicity (caspase-3) BJ (AID 658);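 note: 0% = DMSO basal and 100% = 10 µM staurosporine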
# Summary of the method: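 BJ human foreskin fibroblasts, 1000 cells/well, treated 16 hours at 37 °C in complete medium; caspase 3/7 activity by Caspase-Glo luminescence after 1 hr at room temperature. Normalized to DMSO and 10 uM staurosporine; AC50 from Hill fits.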
# [6] = Cellular Toxicity (caspase-3) MRC-5 (AID 659);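 note: 0% = DMSO basal and 100% = 10 µM staurosporine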
# Summary of the method: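 MRC-5 human normal lung fibroblasts, 1500 cells/well, treated 16 h at 37 °C in complete medium. Caspase 3/7 measured by Caspase-Glo luminescence after 1 h at room temperature. Normalized to DMSO and 10 uM staurosporine; AC50 from Hill fit.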
# [7] = Cellular Toxicity (caspase-3) Mesangial (AID 660)
# Summary of the method: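 Human renal glomerular mesangial cells, 1000/well, 5 h at 37 C before 16 h compound treatment. Caspase-Glo 3/7 luminescence after 20 min; normalized to DMSO and 100 uM tamoxifen, AC50 from Hill fit.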
# [8] = Cellular Toxicity (caspase-3) SK-N-SH (AID 661);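 note: 0% = DMSO basal and 100% = 10 µM staurosporine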
# Summary of the method: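 Human SK-N-SH neuroblastoma cells, 1500/well, were exposed to compounds for 16 hours at 37 °C. Caspase-Glo 3/7 luminescence was normalized to DMSO (basal) and 10 uM staurosporine (100%), and AC50 came from a Hill fit.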
# [9] = Cellular Toxicity (caspase-3) H-4-II-E (AID 663);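 note: cells exposed to compound for 16 hr before readout; 0% = DMSO basal and 100% = 100 µM tamoxifen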
# Summary of the method: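 Rat hepatoma H-4-II-E cells (1500/well) plated 5 hr, then exposed to compound titrations for 16 hr at 37 °C. Caspase-Glo 3/7 luminescence read after 20 min at RT; data normalized to DMSO and 100 uM tamoxifen, AC50 from Hill fits.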
# [10] = Cellular Toxicity (caspase-3) Hek293 (AID 664);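 note: cells exposed to compound for 16 h at 37 °C before readout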
# Summary of the method: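 HEK293 cells in complete medium treated 16 h at 37 °C, then Caspase-Glo 3/7 luminescence read after 20 min at room temperature. Normalized to DMSO and 100 uM tamoxifen; AC50 from Hill fit of concentration-response.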
# [11] = qHTS assay for small molecule antagonists of retinoid X receptor alpha signaling (AID 588546); conditions: HEK293T RXRa-UAS-bla, beta-lactamase ratio, antagonist mode; measured here: W530 green channel, cytotoxicity proxy;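 note: cells stimulated with 9-cis-retinoic acid as agonist; % is set by controls: 0 for no effect and ±100 for the full control effect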
# Summary of the method: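 Beta-lactamase reporter inhibition, read as CCF4 fluorescence ratio (ex 405, em 460/530 nm) after 2 h at RT. HEK293T UAS-bla cells, 2500/well, were stimulated with 9-cis-RA at 500 or 100 nM final alongside test compound for 18 h at 37 C.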
# [12] = molecular target: Thyroid hormone receptor beta (Homo sapiens) (UniProt P10828); test: qHTS assay for small molecule antagonists of thyroid hormone receptor beta signaling (AID 588547; active = well fitted inhibition curve with a large enough effect in the signal ratio, with a control signal flat, not every such curve was filed as active; the % refers to the signal ratio;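 note: cells stimulated with 0.4 nM T3 agonist during compound exposure; series mostly up to about 77 µM; % is set by controls: 0 for no effect and ±100 for the full control effect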); conditions: TR-UAS-bla HEK293, beta-lactamase ratio, antagonist mode, 18 h
# Summary of the method: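 TR-UAS-bla GripTite HEK293 cells in 2% charcoal/dextran FBS medium; compounds 0.59 nM to 92 uM with T3 at 0.4nM final, 18 h at 37 C. Beta-lactamase read by CCF4 fluorescence (460/530 nm); Hill fits gave IC50 and efficacy.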
# [13] = qHTS assay for small molecule activators of the nuclear factor-kappa B (NF-kB) signaling pathway (AID 651749; active = well fitted activation curve with a large enough effect in the signal ratio; the % refers to the signal ratio; note: series mostly up to about 77 µM; % of control where 0% means no effect); conditions: NF-kB-bla ME-180 cells, beta-lactamase FRET ratio, 16 h; stronger effect = higher value
# Summary of the method: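 NF-kB-bla ME-180 cells carrying a beta-lactamase reporter under an NF-kB response element, 2,000 cells/well, exposed to compound for 16 hr at 37C; FRET-based beta-lactamase fluorescence read-out of pathway activation.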
# [14] = qHTS assay for small molecule disruptors of the mitochondrial membrane potential - 1 hr assay (AID 651754; calls by dose curve; note: % is set by controls: 0 for no effect and ±100 for the full control effect; nearly all actives have a fitted effect of over 35% in size)
# Summary of the method: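 HepG2 cells, attached overnight, were exposed to compound for 1 hr at 37C, then stained 30 min with a potentiometric dye. Ratio of red aggregate (590nm) to green monomer (535nm) fluorescence reports membrane potential; collapse shifts signal toward green.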
# [15] = qHTS assay for small molecule disruptors of the mitochondrial membrane potential - 5 hr assay (AID 651755; calls by dose curve; note: % is set by controls: 0 for no effect and ±100 for the full control effect; nearly all actives have a fitted effect of over 40% in size)
# Summary of the method: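 HepG2 cells (2,000/well), attached overnight, exposed to compound 5 hr at 37C, then Mito-MPS dye 30 min. Fluorescence read for monomers (490/535 nm) and aggregates (540/590 nm).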
# [16] = molecular target: Tumor necrosis factor (Homo sapiens) (UniProt P01375); test: qHTS assay to identify small molecules that stimulate Tumor Necrosis Factor-alpha (TNF-alpha) secretion (AID 651757; active = well fitted curve in the direction sought with a large enough effect in the signal ratio; the % refers to the signal ratio; note: 0% is about no effect)
# Summary of the method: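 THP-1 cells (3000/well) exposed to compounds 17 hrs at 37 C. Secreted TNF-alpha detected by HTRF with cryptate- and XL665-labeled anti-TNF-alpha antibodies after 3 hr at room temperature.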
# [17] = qHTS assay to identify small molecules that stimulate interleukin-8 (IL-8) secretion (AID 651758; active = well fitted activation curve with a large enough effect in the signal ratio; the % refers to the signal ratio; note: 0% is about no effect)
# Summary of the method: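 THP-1 cells (2000/well) exposed to compound 16 h at 37 C; secreted IL-8 then detected by HTRF with cryptate- and XL665-labelled anti-IL-8 antibody pair after 1-3 h at room temperature.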
# [18] = qHTS assay for environmental chemicals that activate the Aryl hydrocarbon Receptor (AhR) signaling pathway (AID 651777); conditions: 1A2-DRE human hepatoma cells, luciferase, 24 h; stronger effect = higher value; note: % of control where 0% means no effect; nearly all actives have a fitted effect of over 15% in size
# Summary of the method: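 Concentration–response screening used 1,200 1A2-DRE cells per well, 24 hr compound exposure (37 C, 5% CO2), and One-Glo luminescence as the AhR-driven CYP1A2 reporter signal.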
# [19] = molecular target: Peroxisome proliferator-activated receptor alpha (Homo sapiens) (UniProt Q07869); test: qHTS assay for small molecule agonists of the peroxisome proliferator-activated receptor alpha (PPARalpha) signaling pathway (AID 651778); conditions: PathHunter PPARalpha complementation, chemiluminescence, 6 h; stronger effect = higher value; note: % of control where 0% means no effect
# Summary of the method: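 Enzyme-fragment complementation assay in which ligand-bound PPARalpha translocates and forms an active enzyme that generates chemiluminescence. Cells were plated overnight, exposed to compound for 6 hr at 37 C, and then given detection reagent for 60 min at room temperature.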
# [20] = molecular target: Nuclear receptor subfamily 1 group I member 2 (Rattus norvegicus) (UniProt Q9R1A7); test: qHTS assay for small molecule activators of the rat pregnane X receptor (rPXR) signaling pathway (AID 651751; call rule not given here; note: 0% is about no effect); conditions: rPXR reporter cells, luciferase (One-Glo), 24 h
# Nuclear receptor subfamily 1 group I member 2 (Rattus norvegicus), sequence (Q9R1A7 whole entry, looked up): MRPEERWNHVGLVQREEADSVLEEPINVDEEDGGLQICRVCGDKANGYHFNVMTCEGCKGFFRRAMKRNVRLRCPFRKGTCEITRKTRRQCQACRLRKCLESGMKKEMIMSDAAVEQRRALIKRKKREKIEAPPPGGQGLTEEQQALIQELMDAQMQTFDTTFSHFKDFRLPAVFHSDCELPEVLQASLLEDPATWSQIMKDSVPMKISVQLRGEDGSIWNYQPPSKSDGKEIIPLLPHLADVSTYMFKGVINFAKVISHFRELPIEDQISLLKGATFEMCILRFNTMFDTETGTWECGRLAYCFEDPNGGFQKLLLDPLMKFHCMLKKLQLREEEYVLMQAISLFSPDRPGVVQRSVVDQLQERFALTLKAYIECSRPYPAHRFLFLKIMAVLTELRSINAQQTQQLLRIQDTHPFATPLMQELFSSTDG
# Peroxisome proliferator-activated receptor alpha (Homo sapiens), sequence (Q07869 whole entry, looked up, the tested form may be a part): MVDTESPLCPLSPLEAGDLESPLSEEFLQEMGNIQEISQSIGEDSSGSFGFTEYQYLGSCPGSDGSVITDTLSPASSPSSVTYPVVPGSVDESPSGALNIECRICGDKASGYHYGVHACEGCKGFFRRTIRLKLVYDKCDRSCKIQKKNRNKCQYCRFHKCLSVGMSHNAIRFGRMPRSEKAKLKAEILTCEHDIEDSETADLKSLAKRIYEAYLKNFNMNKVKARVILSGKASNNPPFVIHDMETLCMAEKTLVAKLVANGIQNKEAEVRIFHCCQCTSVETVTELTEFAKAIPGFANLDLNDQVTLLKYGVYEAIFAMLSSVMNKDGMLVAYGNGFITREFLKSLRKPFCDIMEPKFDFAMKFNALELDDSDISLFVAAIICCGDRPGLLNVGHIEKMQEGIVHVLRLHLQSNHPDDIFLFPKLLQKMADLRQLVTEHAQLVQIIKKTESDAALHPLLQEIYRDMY
# Thyroid hormone receptor beta (Homo sapiens), sequence (P10828 whole entry, looked up): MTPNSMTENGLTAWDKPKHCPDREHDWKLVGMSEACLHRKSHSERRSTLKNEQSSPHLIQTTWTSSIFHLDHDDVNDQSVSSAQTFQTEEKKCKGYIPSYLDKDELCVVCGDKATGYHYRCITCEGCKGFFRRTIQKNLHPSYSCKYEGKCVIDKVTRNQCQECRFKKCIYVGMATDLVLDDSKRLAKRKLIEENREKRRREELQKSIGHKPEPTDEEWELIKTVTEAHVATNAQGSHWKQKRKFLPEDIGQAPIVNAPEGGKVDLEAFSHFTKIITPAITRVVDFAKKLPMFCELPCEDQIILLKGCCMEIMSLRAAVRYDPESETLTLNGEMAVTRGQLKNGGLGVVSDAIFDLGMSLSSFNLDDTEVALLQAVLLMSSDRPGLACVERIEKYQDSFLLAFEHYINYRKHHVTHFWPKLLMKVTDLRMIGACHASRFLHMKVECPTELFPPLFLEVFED
# Tumor necrosis factor (Homo sapiens), sequence (P01375 whole entry, looked up): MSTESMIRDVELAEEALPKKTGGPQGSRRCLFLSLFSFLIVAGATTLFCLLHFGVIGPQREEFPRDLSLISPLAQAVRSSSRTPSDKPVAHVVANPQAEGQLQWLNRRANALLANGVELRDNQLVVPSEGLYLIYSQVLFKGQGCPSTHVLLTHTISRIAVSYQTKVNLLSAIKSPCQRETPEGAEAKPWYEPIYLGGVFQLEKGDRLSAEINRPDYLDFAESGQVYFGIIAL
smiles,measurement,setting,value
C=C(C)[C@H]1CC=C(C)C(=O)C1,outcome,[1],inactive
same,outcome,[2],inactive
same,outcome,[3],inactive
same,outcome,[4],inactive
same,outcome,[5],inactive
same,outcome,[6],inactive
same,outcome,[7],inactive
same,outcome,[8],inactive
same,outcome,[9],inactive
same,outcome,[10],inactive
same,max response,[11],-6.91% and -9.16%
same,activity change % (negative = inhibition),[12],1.99% (inactive)
same,activation,[13],-0.312% (inactive) and 0.229% (inactive)
same,outcome,[14],inactive
same,outcome,[15],inactive
same,outcome,[16],inactive
same,outcome,[17],inactive
same,activation,[18],-0.835% (inactive) and 2.01% (inactive)
same,max response,[19],-1.19% (inactive) and -3.66% (inactive)
same,max response,[20],-2.55% (inactive) and 3.05% (inactive)
